DRD3 agonist = D3 dopamine receptor (human) agonism. D3R DiscoveRx beta-arrestin cells, luminescence, 90 min. max activation, %. 410,000 compounds, 0.58% hits; in the data active = max activation above about 30%; note: 0% is about no effect
Target sequence (P35462 whole entry, looked up): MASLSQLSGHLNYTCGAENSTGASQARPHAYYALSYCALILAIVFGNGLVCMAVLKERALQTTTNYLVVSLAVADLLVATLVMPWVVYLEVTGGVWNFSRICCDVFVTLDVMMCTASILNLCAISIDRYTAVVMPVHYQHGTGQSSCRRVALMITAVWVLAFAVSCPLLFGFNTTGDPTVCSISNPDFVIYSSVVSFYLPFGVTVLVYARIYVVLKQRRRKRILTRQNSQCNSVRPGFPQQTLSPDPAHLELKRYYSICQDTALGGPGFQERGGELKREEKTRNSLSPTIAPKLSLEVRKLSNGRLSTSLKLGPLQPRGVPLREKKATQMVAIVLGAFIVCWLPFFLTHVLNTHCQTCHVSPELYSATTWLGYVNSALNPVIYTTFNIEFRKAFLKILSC
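Agonist-mode cell screen: cells plated at 1500/well and incubated overnight at 37 °C, then exposed to library compounds for 90 min at 37 °C. Detection reagent was added for 30–60 min at room temperature, and luminescence was read.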
D3 antag = blocks the human D3 dopamine receptor; P35462; D3R cells, DiscoveRx beta-arrestin luminescence, antagonist mode; stronger effect = lower value; max response, negative = inhibition, %; 360,000 compounds, 2.5% hits; AID 652054; in the data active = max response below about -50%; inconclusive = no clear call, values can overlap the other calls; note: % is set by controls: 0 for no effect and ±100 for the full control effect
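Cells plated overnight at 1500 cells/well, then exposed to library compounds with dopamine controls for 90 minutes at 37 degrees C. DiscoveRx reagent added for 30–60 minutes at room temperature; luminescence read, quantitative HTS format.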
KB-3-1 tox = kills parental KB-3-1 adenocarcinoma cells | Potency, µM (doses to about 46.1 µM), actives largely listed as cytotoxic | 400,000 compounds, 1.4% hits | KB-3-1 viability, CellTiter-Glo ATP luminescence, 72 h; note: potency is the fitted concentration of half-maximal effect; % is set by controls: 0 for no effect and ±100 for the full control effect; nearly all actives have a fitted effect of over 60% in size
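Screening of KB-3-1 cells (DMEM, 10% FBS, phenol-red free) ran from lowest to highest compound concentration; after 72 h at 37 °C viability was read luminescently and curves fitted.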
MCF10A rerep = DNA re-replication induction in MCF 10a cells | MCF 10A DNA re-replication, Hoechst nuclear intensity, 48 h | Potency, µM (highest dose often 46.1 µM), for inactives: top-dose activity, positive = re-replication, hits mostly activators | 350,000 compounds, 2.9% hits; note: potency is the fitted concentration of half-maximal effect; % of control where 0% means no effect; nearly all actives have a fitted effect of over 50% in size
KB-V1 MDR tox = KB-V1 MDR subline cytotoxicity; KB-V1 MDR cells viability, CellTiter-Glo, 72 h; Potency, µM (titrated, usually from 46.1 µM), most hits filed as cytotoxic; 400,000 compounds, 3.4% hits; note: potency is the fitted concentration of half-maximal effect; % is set by controls: 0 for no effect and ±100 for the full control effect; nearly all actives have a fitted effect of over 60% in size
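Drug-selected KB-V1 cells, grown in DMEM lacking phenol red with 10% FBS, receive compound titrations; after three days at 37 degrees C, surviving cell ATP is quantified by CellTiter-Glo luminescence and responses normalized and curve-fitted.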
SW480 rerep = inducers of DNA re-replication in SW480 colon cancer cells; 340,000 compounds, 1.8% hits; AID 624297; SW480 DNA re-replication, Hoechst DNA content imaging, 48 h; Potency, µM (titrated, usually from 46.1 µM), inactives show at the highest dose re-replication activation, hits mostly activators; note: potency is the fitted concentration of half-maximal effect; % of control where 0% means no effect; nearly all actives have a fitted effect of over 55% in size
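Quantitative HTS format with DMSO vehicle controls; 48 hr drug incubation at 37 C, then 40 min Hoechst staining and scanning imager measurement at 405 nm excitation.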
* marks the source's active call; other numbers are inactive results; i = inactive; ? = inconclusive; / = no result given; ! = a repeat was not active; [ ] = remark or other dose. Most compounds without a hit are left out; they make up all but 8.9% or so of the library. Unless noted, calls come from the whole dose curve; as a rule, active = well fitted curve in the direction sought with a large enough effect; inconclusive = small, poorly fitted or top-dose-only effect, or another doubt; inactive = no such curve, though single readings can be large; an effect the other way counts as inactive or inconclusive.

SMILES | DRD3 agonist | D3 antag | KB-3-1 tox | MCF10A rerep | KB-V1 MDR tox | SW480 rerep
CCOC(=O)c1noc2ncn(Cc3ccc([N+](=O)[O-])cc3)c(=O)c12 | -16.6 | / | i | / | i | /
CCN(CC)c1ccc(/C=N/N2CCN(Cc3cccc4ccccc34)CC2)c(O)c1 | -1.5 | -19.8 | i | 49.1% | 16.4µM* | 5.7%
OCCN1CCN(CCCN2c3ccccc3Sc3ccc(Cl)cc32)CC1 | -93.9 | ? | i | 20.6µM*! | ? | ?
CCCC(=O)Nc1nnc2n1CCS2 | 2.4 | / | i | / | ? | /
CC(C)NC(=O)Cn1c(SCC(=O)N2CCCCCC2)nc2ccccc21 | -2.5 | -17.5 | i | -5.4% | 14.6µM* | -6.1%
O=C(c1ccc(Cl)c(Cl)c1)N1CCN(c2ccccn2)CC1 | 0.7 | -11.0 | i | 12.2% | i | -86.2%
Cc1noc(C)c1C(=O)N1CCC(C(=O)c2ccc(F)cc2F)CC1 | 1.7 | -6.3 | i | -2.4% | i | -10.1%
NC(=O)c1nsc(C(=O)N(CCc2ccccc2)C(C(=O)NC2CCCC2)c2ccco2)c1N (configuration not stated) | 7.6 | 10.8 | i | 3.1% | i | -0.7%
Cc1ccc(C2CC(=O)c3cnc(N4CCc5ccccc5C4)nc3C2)cc1 (configuration not stated) | -7.3 | -16.3 | i | 16.9% | 23.1µM* | 5.8%
COC(=O)c1ccc(-c2nc3cc(Cl)c(N)cc3s2)cc1 | 2.0 | -5.1 | i | 0.651µM* | i | ?
CCOC(=O)C(CC)c1cc2n(c(=O)c1C#N)CCC21OCCO1 (configuration not stated) | 0.9 | 0.0 | i | / | i | /
CCOc1ccc(NC(=O)CN2CCN(C(=O)c3ccco3)CC2)cc1S(=O)(=O)N1CCCC1 | 39.7* | -9.3 | i | -8.3% | ? | -1.8%
OCC#CCSc1nnc(-c2ccccc2Br)o1 | -3.5 | -29.8 | i | 11.6µM* | i | ?
CSc1nc(NCCOC(C)=O)c(C#N)c(-c2ccc(C(C)(C)C)cc2)n1 | -4.9 | / | i | / | i | /
Cc1ccnc(SCC(=O)Nc2sc3c(c2C#N)CCC(C(C)(C)C)C3)n1 (configuration not stated) | 2.3 | 38.6 | ? | ? | 13µM* | -0.8%
Cn1cc(/C=C/c2cc[n+](C)cc2)c2cc(Cl)ccc21 | -15.3 | 12.0 | 0.92µM* | 13µM* | i | 11.2µM*
CCN(C(=O)CSc1nnc2ccccn12)c1c(N)n(Cc2ccccc2)c(=O)[nH]c1=O | 30.5* | 9.8 | i | -0.5% | i | -0.7%
CCn1c(SCC(=O)O)nnc1-c1ccc2[nH]c(C)c(C)c2c1 | -20.0 | -17.9 | i | ? | i | 1.9%
Cc1c(N(C)S(=O)(=O)c2ccc(Cl)c(C(=O)N3CCC(C(N)=O)CC3)c2)c(=O)n(-c2ccccc2)n1C | 0.3 | 10.1 | i | 8.3% | i | 6.51µM*
COc1cccc(CNC(=O)C2CCN(Cc3cc4ccccc4n3Cc3ccc(C)cc3)CC2)c1 | -12.8 | / | i | / | i | /
CC(C)C(c1nnnn1C1CCCC1)N(C)C1CCCCC1 (configuration not stated) | -5.1 | ? | i | -5.8% | 18.4µM* | -7.7%
COc1cccc(CNC(=O)C2CCCN(S(C)(=O)=O)C2)c1 (configuration not stated) | -9.2 | -24.2 | i | 20.6µM* | i | 1.6%
Cn1cc(/C=C/c2cc[n+](C)cc2)c2cc(F)ccc21 | -31.7 | -17.6 | i | ? | i | ?
C#CCn1c(S(=O)(=O)Cc2ccccc2Cl)nc(-c2ccccc2)c1-c1ccccc1 | -4.7 | -11.0 | i | 7.4% | i | -3.9%
O=[N+]([O-])c1cc(CN2CCN(c3cccc(C(F)(F)F)c3)CC2)c2cccnc2c1O | -27.2 | -105.7* | 3.66µM* | 8.0% | ? | ?
SMILES | DRD3 agonist | D3 antag | KB-3-1 tox | MCF10A rerep | KB-V1 MDR tox | SW480 rerep
Nc1c(C(=O)NC2CCCC2)c2nc3ccccc3nc2n1/N=C/c1ccco1 | -7.0 | -14.8 | i | ? | i | 1.46µM*
COc1ccc(-c2noc(CC(=O)Nc3ccc(F)cc3F)n2)cc1 | -3.0 | / | i | / | i | /
O=C(/C=C/c1ccccc1)c1ccc2c(c1)OCO2 | -18.7 | 0.0 | i | ? | i | ?
Cc1ccc(C)c(N2CCN(C(=O)CN3C(=O)COc4ccc(S(=O)(=O)N5CCCC5)cc43)CC2)c1 | -4.1 | / | i | / | ? | /
CC(=O)N1CCN(c2ccc(NC(=O)c3ccc(C)cc3)cc2)CC1 | -0.1 | 12.4 | i | 3.4% | 18.4µM* | -4.5%
CCN(CC)c1nn2c(=O)c(C(=O)NCCc3ccc(C)cc3)cnc2s1 | -4.1 | / | / | / | / | /
COc1ccc2nc(N3C(=O)CNC3=S)sc2c1 | 10.4 | -3.6 | ? | ? | 5.8µM* | 3.8%
Cc1cc(C)nc(SCC(=O)Nc2ccc(S(=O)(=O)NCCO)cc2)n1 | -4.6 | 24.0 | i | 7.4% | i | 1.9%
CC(=O)c1cccc(-c2ccnc3c2CC(C(=O)NCC2CCOCC2)O3)c1 (configuration not stated) | -3.3 | -24.2 | 4.61µM* | / | i | /
COC(=O)c1ccc(NC(=O)C(=O)NCCc2csc(-c3ccc(F)cc3)n2)cc1 | -16.1 | / | i | / | i | /
COc1ccc(-c2c(-c3cc(OC)c(OC)c(OC)c3)noc2C)cn1 | -8.8 | 24.3 | 1.64µM* | 1.64µM* | 1.64µM*! | 7.31µM*
CCN(CC)S(=O)(=O)c1ccc(NC(=O)CC(NC(C)=O)c2ccccc2)cc1 (configuration not stated) | 2.4 | -77.7* | i | ? | i | ?
COc1ccc2c(CN3CCN(Cc4ccccc4)CC3)cc(=O)oc2c1 | -20.0 | -68.1* | i | / | ? | /
O=C(O)C1SCCN1S(=O)(=O)c1ccc2ccccc2c1 (configuration not stated) | 1.4 | 10.7 | i | -178.5%[0.0737 µM] | i | -28.0%
CNS(=O)(=O)c1ccc(CCC(=O)N2CCN(c3ccccc3OC)CC2)cc1 | 36.9* | 38.8 | i | -5.9% | i | ?
Brc1ccc2c(ccc[n+]2CCc2ccccc2)c1 | / | / | ? | / | i | /
CC(C)Cc1cc(C(=O)N2N=C(C(F)F)CC2(O)C(F)F)c2ccccc2n1 (configuration not stated) | 1.8 | -13.9 | i | ? | i | -0.3%
O=C1C(Cc2cccc([N+](=O)[O-])c2)SC(=Nc2ccccc2)N1c1ccccc1 (configuration not stated) | -1.9 | 10.3 | i | ? | 20.6µM* | 21.5%
